Results published in PubChem BioAssay AID1159580 (chemical genetic matrix, 2015).
About 2,000 (36%) of roughly 5,500 compounds were called active. Another 18% or so got no clear call; they are omitted. No stated cut-off is given here; in the data, active means normalized growth mostly below about 0.91 (no sharp cut-off); inconclusive means no clear call, values can overlap the other calls; inactive means mostly above about 0.92. Some of the results follow.

Test: chemical genetic growth profiling, strain panel (AID 1159580);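 further: tested at 20 µM; growth read once vehicle control cultures reached saturation at 30 °C; 1 = growth at the plate median or of vehicle wells; lower values mean less growth of the strain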
Conditions: growth OD

Measured: normalized growth

CC(=O)OCC(OC(C)=O)C(OC(C)=O)C(OC(C)=O)C(OC(C)=O)C(COC(C)=O)OC(C)=O (stereo not given)
inactive: S. cerevisiae deletion strains, locus YAL021C, strain ccr4, active compounds read low 0.998 | S. cerevisiae deletion strains, locus YAL026C, strain drs2, active compounds read low 0.993 | S. cerevisiae deletion strains, locus YAL030W, strain snc1, active compounds read low 0.994 | S. cerevisiae deletion strains, locus YBL061C, strain skt5, active compounds read low 0.985 | S. cerevisiae deletion strains, locus YBR009C, strain hhf1, active compounds read low 0.994 | S. cerevisiae deletion strains, locus YBR021W, strain FUR4, active compounds read low 1.01 | S. cerevisiae deletion strains, locus YBR023C, strain chs3, active compounds read low 0.99 | S. cerevisiae deletion strains, locus YBR171W, strain sec66, active compounds read low 0.985 | S. cerevisiae deletion strains, locus YBR229C, strain ROT2, active compounds read low 0.996 | S. cerevisiae deletion strains, locus YBR231C, strain swc5, active compounds read low 0.989 | S. cerevisiae deletion strains, locus YBR279W, strain paf1, active compounds read low 0.994 | S. cerevisiae deletion strains, locus YCL011C, strain gbp2, active compounds read low 0.996 | S. cerevisiae deletion strains, locus YCL016C, strain dcc1, active compounds read low 0.994 | S. cerevisiae deletion strains, locus YCL029C, strain bik1, active compounds read low 0.984 | S. cerevisiae deletion strains, locus YCL061C, strain MRC1, active compounds read low 0.992 | S. cerevisiae deletion strains, locus YCL069W, strain vba3, active compounds read low 0.999 | S. cerevisiae deletion strains, locus YCR088W, strain abp1, active compounds read low 0.991 | S. cerevisiae deletion strains, locus YDL005C, strain med2, active compounds read low 0.989 | S. cerevisiae deletion strains, locus YDL035C, strain GPR1, active compounds read low 1.07 | S. cerevisiae deletion strains, locus YDL040C, strain nat1, active compounds read low 0.98 | S. cerevisiae deletion strains, locus YDL074C, strain BRE1, active compounds read low 1.09 | S. cerevisiae deletion strains, locus YDL101C, strain DUN1, active compounds read low 1 | S. cerevisiae deletion strains, locus YDL185W, strain tfp1, active compounds read low 0.991 | S. cerevisiae deletion strains, locus YDL192W, strain arf1, active compounds read low 1.02 | S. cerevisiae deletion strains, locus YDR001C, strain nth1, active compounds read low 0.99 | S. cerevisiae deletion strains, locus YDR069C, strain doa4, active compounds read low 0.986 | S. cerevisiae deletion strains, locus YDR101C, strain arx1, active compounds read low 1.01 | S. cerevisiae deletion strains, locus YDR137W, strain rgp1, active compounds read low 1.01 | S. cerevisiae deletion strains, locus YDR150W, strain NUM1, active compounds read low 1.01 | S. cerevisiae deletion strains, locus YDR159W, strain sac3, active compounds read low 0.979 | S. cerevisiae deletion strains, locus YDR162C, strain NBP2, active compounds read low 1.03 | S. cerevisiae deletion strains, locus YDR195W, strain ref2 0.943 | S. cerevisiae deletion strains, locus YDR297W, strain sur2, active compounds read low 0.992 | S. cerevisiae deletion strains, locus YDR318W, strain mcm21, active compounds read low 0.999 | S. cerevisiae deletion strains, locus YDR334W, strain swr1, active compounds read low 0.983 | S. cerevisiae deletion strains, locus YDR335W, strain msn5, active compounds read low 0.986 | S. cerevisiae deletion strains, locus YDR388W, active compounds read low 0.983 | S. cerevisiae deletion strains, locus YDR392W, strain spt3, active compounds read low 0.99 | S. cerevisiae deletion strains, locus YDR502C, strain sam2, active compounds read low 0.998 | S. cerevisiae deletion strains, locus YEL003W, strain gim4, active compounds read low 0.993 | S. cerevisiae deletion strains, locus YEL037C, strain rad23, active compounds read low 0.989 | S. cerevisiae deletion strains, locus YEL061C, strain CIN8 (second series), active compounds read low 0.979 | S. cerevisiae deletion strains, locus YER015W, strain faa2, active compounds read low 0.992 | S. cerevisiae deletion strains, locus YER016W, strain bim1, active compounds read low 0.988 | S. cerevisiae deletion strains, locus YER110C, active compounds read low 0.963 | S. cerevisiae deletion strains, locus YER111C, strain swi4, active compounds read low 0.985 | S. cerevisiae deletion strains, locus YER155C, strain BEM2 (second series), active compounds read low 0.981 | S. cerevisiae deletion strains, locus YER155C, strain BEM2, active compounds read low 0.972 | S. cerevisiae deletion strains, locus YER167W, strain BCK2, active compounds read low 1.01 | S. cerevisiae deletion strains, locus YFR010W, strain ubp6, active compounds read low 0.989 | S. cerevisiae deletion strains, locus YGL078C, strain dbp3, active compounds read low 0.976 | S. cerevisiae deletion strains, locus YGL086W, strain mad1, active compounds read low 1 | S. cerevisiae deletion strains, locus YGL167C, strain pmr1, active compounds read low 0.998 | S. cerevisiae deletion strains, locus YGL173C, strain kem1, active compounds read low 0.991 | S. cerevisiae deletion strains, locus YGL227W, strain vid30, active compounds read low 0.99 | S. cerevisiae deletion strains, locus YGL240W, strain doc1, active compounds read low 0.998 | S. cerevisiae deletion strains, locus YGL248W, strain PDE1, active compounds read low 1.03 | S. cerevisiae deletion strains, locus YGL253W, strain hxk2, active compounds read low 0.984 | S. cerevisiae deletion strains, locus YGR078C, strain PAC10, active compounds read low 1.02 | S. cerevisiae deletion strains, locus YGR135W, strain pre9, active compounds read low 0.964 | S. cerevisiae deletion strains, locus YGR252W, strain gcn5, active compounds read low 0.996 | S. cerevisiae deletion strains, locus YHR013C, strain ard1, active compounds read low 0.964 | S. cerevisiae deletion strains, locus YHR027C, strain rpn1, active compounds read low 0.995 | S. cerevisiae deletion strains, locus YHR030C, strain SLT2, active compounds read low 1.01 | S. cerevisiae deletion strains, locus YHR079C, strain IRE1 (second series), active compounds read low 0.987 | S. cerevisiae deletion strains, locus YHR094C, strain hxt1, active compounds read low 0.987 | S. cerevisiae deletion strains, locus YHR129C, strain ARP1, active compounds read low 1 | S. cerevisiae deletion strains, locus YHR142W, strain chs7, active compounds read low 0.983 | S. cerevisiae deletion strains, locus YHR200W, strain rpn10, active compounds read low 0.986 | S. cerevisiae deletion strains, locus YIL066C, strain RNR3, active compounds read low 1.02 | S. cerevisiae deletion strains, locus YIL073C, strain SPO22, active compounds read low 1.06 | S. cerevisiae deletion strains, locus YIL125W, strain kgd1, active compounds read low 0.976 | S. cerevisiae deletion strains, locus YIR030C, strain dcg1, active compounds read low 0.978 | S. cerevisiae deletion strains, locus YJL092W, strain hpr5, active compounds read low 0.998 | S. cerevisiae deletion strains, locus YJL095W, strain BCK1 (second series), active compounds read low 0.985 | S. cerevisiae deletion strains, locus YJL095W, strain BCK1, active compounds read low 1.05 | S. cerevisiae deletion strains, locus YJL115W, strain asf1, active compounds read low 0.975 | S. cerevisiae deletion strains, locus YJL129C, strain trk1, active compounds read low 0.988 | S. cerevisiae deletion strains, locus YJL134W, strain LCB3, active compounds read low 1 | S. cerevisiae deletion strains, locus YJL154C, strain vps35, active compounds read low 0.986 | S. cerevisiae deletion strains, locus YJL164C, strain tpk1, active compounds read low 0.986 | S. cerevisiae deletion strains, locus YJL166W, strain qcr8, active compounds read low 0.993 | S. cerevisiae deletion strains, locus YJL168C, strain set2, active compounds read low 0.98 | S. cerevisiae deletion strains, locus YJL187C, strain SWE1 (second series), active compounds read low 1.02 | S. cerevisiae deletion strains, locus YJL187C, strain SWE1, active compounds read low 1 | S. cerevisiae deletion strains, locus YJR043C, strain POL32, active compounds read low 1.07 | S. cerevisiae deletion strains, locus YKL009W, strain mrt4, active compounds read low 1.01 | S. cerevisiae deletion strains, locus YKL068W, active compounds read low 0.995 | S. cerevisiae deletion strains, locus YKL085W, strain MDH1 (second series), active compounds read low 0.992 | S. cerevisiae deletion strains, locus YKL085W, strain MDH1, active compounds read low 0.992 | S. cerevisiae deletion strains, locus YKL160W, strain elf1, active compounds read low 0.997 | S. cerevisiae deletion strains, locus YKR001C, strain vps1, active compounds read low 1.04 | S. cerevisiae deletion strains, locus YKR026C, strain gcn3, active compounds read low 0.999 | S. cerevisiae deletion strains, locus YKR091W, strain srl3, active compounds read low 0.991 | S. cerevisiae deletion strains, locus YLL001W, strain dnm1, active compounds read low 0.989 | S. cerevisiae deletion strains, locus YLL026W, active compounds read low 0.994 | S. cerevisiae deletion strains, locus YLL041C, strain sdh2, active compounds read low 0.995 | S. cerevisiae deletion strains, locus YLR027C, strain aat2, active compounds read low 0.995 | S. cerevisiae deletion strains, locus YLR039C, strain RIC1, active compounds read low 1.2 | S. cerevisiae deletion strains, locus YLR058C, strain SHM2, active compounds read low 1.02 | S. cerevisiae deletion strains, locus YLR102C, strain apc9, active compounds read low 0.975 | S. cerevisiae deletion strains, locus YLR221C, strain rsa3, active compounds read low 0.999 | S. cerevisiae deletion strains, locus YLR258W, strain gsy2, active compounds read low 0.994 | S. cerevisiae deletion strains, locus YLR262C, strain YPT6 (second series), active compounds read low 1.01 | S. cerevisiae deletion strains, locus YLR268W, strain sec22, active compounds read low 1.04 | S. cerevisiae deletion strains, locus YLR320W, strain mms22, active compounds read low 0.992 | S. cerevisiae deletion strains, locus YLR330W, strain CHS5, active compounds read low 1 | S. cerevisiae deletion strains, locus YLR342W, strain FKS1, active compounds read low 0.987 | S. cerevisiae deletion strains, locus YLR357W, strain rsc2, active compounds read low 0.982 | S. cerevisiae deletion strains, locus YLR370C, strain arc18, active compounds read low 0.99 | S. cerevisiae deletion strains, locus YLR371W, strain rom2, active compounds read low 0.989 | S. cerevisiae deletion strains, locus YLR384C, strain iki3, active compounds read low 1 | S. cerevisiae deletion strains, locus YLR418C, strain cdc73, active compounds read low 1.01 | S. cerevisiae deletion strains, locus YML016C, strain PPZ1, active compounds read low 1.01 | S. cerevisiae deletion strains, locus YML032C, strain rad52, active compounds read low 0.993 | S. cerevisiae deletion strains, locus YML120C, strain ndi1, active compounds read low 0.985 | S. cerevisiae deletion strains, locus YML124C, strain tub3, active compounds read low 0.99 | S. cerevisiae deletion strains, locus YMR058W, strain fet3, active compounds read low 0.994 | S. cerevisiae deletion strains, locus YMR078C, strain ctf18, active compounds read low 0.981 | S. cerevisiae deletion strains, locus YMR125W, strain sto1, active compounds read low 0.975 | S. cerevisiae deletion strains, locus YMR129W, active compounds read low 0.991 | S. cerevisiae deletion strains, locus YMR205C, strain PFK2, active compounds read low 0.985 | S. cerevisiae deletion strains, locus YMR223W, strain ubp8, active compounds read low 0.993 | S. cerevisiae deletion strains, locus YMR231W, strain pep5, active compounds read low 1 | S. cerevisiae deletion strains, locus YMR307W, strain GAS1, active compounds read low 1.09 | S. cerevisiae deletion strains, locus YNL067W, strain RPL9B, active compounds read low 1.01 | S. cerevisiae deletion strains, locus YNL071W, strain lat1, active compounds read low 0.99 | S. cerevisiae deletion strains, locus YNL128W, strain TEP1, active compounds read low 1 | S. cerevisiae deletion strains, locus YNL209W, strain ssb2, active compounds read low 0.998 | S. cerevisiae deletion strains, locus YNL233W, strain BNI4, active compounds read low 1.03 | S. cerevisiae deletion strains, locus YNL248C, strain rpa49, active compounds read low 1.01 | S. cerevisiae deletion strains, locus YNL250W, strain rad50, active compounds read low 0.978 | S. cerevisiae deletion strains, locus YNL271C, strain bni1, active compounds read low 0.998 | S. cerevisiae deletion strains, locus YNL298W, strain CLA4, active compounds read low 0.987 | S. cerevisiae deletion strains, locus YNL307C, strain MCK1, active compounds read low 0.977 | S. cerevisiae deletion strains, locus YNL322C, strain KRE1 (second series), active compounds read low 0.993 | S. cerevisiae deletion strains, locus YNR049C, strain mso1, active compounds read low 0.975 | S. cerevisiae deletion strains, locus YNR052C, strain pop2, active compounds read low 0.962 | S. cerevisiae deletion strains, locus YOL006C, strain TOP1, active compounds read low 1.27 | S. cerevisiae deletion strains, locus YOL012C, strain htz1 1.05 | S. cerevisiae deletion strains, locus YOL147C, strain pex11, active compounds read low 0.997 | S. cerevisiae deletion strains, locus YOR001W, strain rrp6, active compounds read low 0.997 | S. cerevisiae deletion strains, locus YOR061W, strain CKA2, active compounds read low 0.997 | S. cerevisiae deletion strains, locus YOR069W, strain VPS5, active compounds read low 1.01 | S. cerevisiae deletion strains, locus YOR070C, strain gyp1, active compounds read low 0.99 | S. cerevisiae deletion strains, locus YOR080W, strain dia2, active compounds read low 0.985 | S. cerevisiae deletion strains, locus YOR083W, strain WHI5, active compounds read low 0.995 | S. cerevisiae deletion strains, locus YOR106W, strain vam3, active compounds read low 0.989 | S. cerevisiae deletion strains, locus YOR136W, strain idh2, active compounds read low 0.973 | S. cerevisiae deletion strains, locus YOR144C, strain elg1, active compounds read low 0.975 | S. cerevisiae deletion strains, locus YOR184W, strain ser1, active compounds read low 1.06 | S. cerevisiae deletion strains, locus YOR265W, strain rbl2, active compounds read low 0.983 | S. cerevisiae deletion strains, locus YOR270C, strain vph1, active compounds read low 0.981 | S. cerevisiae deletion strains, locus YOR290C, strain snf2, active compounds read low 0.978 | S. cerevisiae deletion strains, locus YOR316C, strain cot1, active compounds read low 0.987 | S. cerevisiae deletion strains, locus YPL051W, strain arl3, active compounds read low 0.995 | S. cerevisiae deletion strains, locus YPL078C, strain atp4, active compounds read low 0.993 | S. cerevisiae deletion strains, locus YPL106C, strain sse1, active compounds read low 1.01 | S. cerevisiae deletion strains, locus YPL240C, strain hsp82, active compounds read low 0.996 | S. cerevisiae deletion strains, locus YPR119W, strain clb2, active compounds read low 0.989 | S. cerevisiae deletion strains, locus YPR141C, strain kar3, active compounds read low 0.997 | S. cerevisiae deletion strains, locus YPR163C, strain tif3, active compounds read low 0.998 | S. cerevisiae deletion strains, locus YPR167C, strain met16, active compounds read low 0.962 | S. cerevisiae deletion strains, strain wtn01, active compounds read low 1.03 | S. cerevisiae strains, strain wild type, active compounds read low 1.04
